Reference: PubChem BioAssay
Records with an inconclusive call do not appear. Activity calls are given as the source filed them.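 The calls were made as follows, unless noted: active = Her2 level under about 52% in both replicate screens, with viability over 70% of control (limit read from the data); inconclusive = Her2 under the limit in one screen only, or viability under 70%; inactive = Her2 level above the set limit.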

Legend:
[1] = reducers of endogenous Her2 protein level, primary screen, SKBR3 breast tumor cells, AlphaScreen, ATP viability (AID 461); conditions: 18-24 h, measured here: SKBR3 viability, ATP luminescence, at 10 µM;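 as to Her2 level: lower value means less Her2 protein in the cells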;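 as to viability: percent of carrier control wells set as 100% viability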
[2] = target: Receptor tyrosine-protein kinase erbB-2 (Homo sapiens) (UniProt P04626); experiment: as above; conditions: 18-24 h, at 10 µM, stronger effect = lower value
[3] = SK-BR-3 cell growth inhibitors, pilot screen, 24 h, human (AID 572;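 active = viability at or below 10% of carrier control in both of two separate runs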;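 also: compound exposure lasted between 18 and 24 h rather than exactly 24 h; 100% = carrier-treated control wells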); conditions: SK-BR-3 viability, CellTiter-Glo luminescence, at 10 µM, stronger effect = lower value
[4] = HUVEC growth inhibition – cell-based, human, primary screen (AID 575;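 active = viability at or below 30% in both replicate assays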;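 also: 100% = median of untreated cell wells with 0.1% DMSO on each plate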); conditions: HUVEC proliferation, CellTiter-Glo luminescence, 72 h; at 10 µM; stronger effect = lower value
[5] = growth inhibitors of H69AR lung tumor, primary screen, human, duplicate replicates (AID 580;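 active = viability at or under a set limit in both replicates, limit being median viability minus 3 SD, cut at about 48% in these data, passing the limit was not always enough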;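 also: 100% = mean luminescence of untreated wells and 0% = no signal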); conditions: H69AR lung tumor cells viability, ATP luminescence, 72 h; at 10 µM; stronger effect = lower value
[6] = reversal of MRP1-mediated doxorubicin resistance, pilot screen, H69AR cells, doxorubicin co-treatment (AID 601;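 active = viability loss from added drug above about 55%, and viability with drug at most 40%, in both replicates, limit read from the data, passing the limit was not always enough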); conditions: CellTiter-Glo, 72 h, at 10 µM; for differential viability (reversal): stronger effect = higher value
[7] = 384-well plate pilot, post-Golgi transport modulator project, inhibition of yeast transport mutant growth (AID 636; in the data active = inhibition above about 31%); conditions: absorbance 615 nm, about 18 h, stronger effect = higher value
[8] = growth suppression of yeast trafficking mutant, preliminary HTS, modulators of trafficking downstream of Golgi apparatus project, 1536-format plate, OD 615 nm (AID 637; in the data active = inhibition above about 30%); conditions: yeast transport mutant growth, absorbance 615 nm, 18 h; stronger effect = higher value
[9] = OD615 S. cerevisiae growth inhibition, permissive medium, pilot counter-assay, permissive growth control for S. cerevisiae lifespan shortening project (AID 705;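 active = growth inhibition above 25% in both replicates, a cutoff set 3 SD above the mean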); conditions: OD615, 24 h, at 10 µM, stronger effect = higher value
[10] = Restrictive medium S. cerevisiae growth inhibition, OD615, pilot screen of yeast lifespan reduction project, restrictive growth control (AID 706;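 active = growth inhibition above a set limit, 3 SD over mean compound inhibition, in both replicates, cut at about 43% in these data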;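 also: modified DeaD lifespan yeast strain shifted to restrictive glucose medium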); conditions: OD615, 48 h, at 10 µM, stronger effect = higher value
[11] = viability gain of MRP-1-high H69AR cells under doxorubicin, pilot screen, MRP-1 activator project, CellTiter-Glo, duplicate (AID 807;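 active = viability increase at or above a cutoff of the median across tested compounds plus 3 SD, cut at about 8.5% in these data, passing the limit was not always enough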;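 also: compound pretreatment 18-22 h then 72 h combined with doxorubicin; 0% = doxorubicin alone and 100% = vehicle without doxorubicin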); conditions: H69AR viability with doxorubicin, CellTiter-Glo luminescence; at 10 µM; stronger effect = higher value
[12] = growth suppression of beta-catenin knockout HCT116, pilot screen, human colon tumor cells (AID 823;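 active = cell viability at or below a set limit in both duplicate runs, the limit being the all-compound median minus 4 SD, cut at about 23% in these data, passing the limit was not always enough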;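 also: 0% = wells killed by 20 µM Hyamine and 100% = untreated DMSO cell wells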); conditions: CellTiter-Glo, 60 h, at 10 µM, stronger effect = lower value
[13] = growth suppression of PTEN-deleted HCT116, pilot screen, cell-based, HCT116 clonal line, CellTiter-Glo (AID 824;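 active = viability at or below 27.92% in each of two runs, the all-compound median minus 4 SD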;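 also: 0% = 20 µM Hyamine control and 100% = vehicle cell control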); conditions: 60 h, at 10 µM, stronger effect = lower value
[14] = inhibitors of the yeast RAM network, pilot screen, dse1pr::URA3 reporter, 5-FOA selection (AID 869;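 active = inhibition over a set limit, the all-compound mean plus 3 SD, in both replicate runs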;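 also: 0% = DMSO wells with no growth and 100% = 10 µM 1-NA-PP1 with full growth; RAM network block rescues cells from 5-FOA so hits raise OD615 growth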); conditions: S. cerevisiae dse1pr::URA3 5-FOA growth, OD615, 2 d; at 10 µM; stronger effect = higher value; strain carries analog-sensitive mutant Cbk1 kinase
[15] = RAM signaling pathway blockade in yeast – S. cerevisiae, Pdr1DBD-CYC8 efflux-inhibited sensitized strain, primary screen (AID 1298;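 active = RAM network inhibition above 8.4% in each of two replicates, 3 SD over the compound average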;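 also: 0% = DMSO untreated cells without growth and 100% = 10 µM 1-NA-PP1 full growth; higher means more yeast growth rescued from 5-FOA killing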); conditions: S. cerevisiae cbk1-as DSE1-URA3 strain, 5-FOA growth OD615, 2 d; at 50 µM; stronger effect = higher value
[16] = H69AR cells + 2 uM doxorubicin, measured here: viability with 2 uM doxorubicin, stronger effect = lower value
[17] = H69AR cells, compound alone cytotoxicity

Sequence of Receptor tyrosine-protein kinase erbB-2 (Homo sapiens) (P04626 whole entry, looked up): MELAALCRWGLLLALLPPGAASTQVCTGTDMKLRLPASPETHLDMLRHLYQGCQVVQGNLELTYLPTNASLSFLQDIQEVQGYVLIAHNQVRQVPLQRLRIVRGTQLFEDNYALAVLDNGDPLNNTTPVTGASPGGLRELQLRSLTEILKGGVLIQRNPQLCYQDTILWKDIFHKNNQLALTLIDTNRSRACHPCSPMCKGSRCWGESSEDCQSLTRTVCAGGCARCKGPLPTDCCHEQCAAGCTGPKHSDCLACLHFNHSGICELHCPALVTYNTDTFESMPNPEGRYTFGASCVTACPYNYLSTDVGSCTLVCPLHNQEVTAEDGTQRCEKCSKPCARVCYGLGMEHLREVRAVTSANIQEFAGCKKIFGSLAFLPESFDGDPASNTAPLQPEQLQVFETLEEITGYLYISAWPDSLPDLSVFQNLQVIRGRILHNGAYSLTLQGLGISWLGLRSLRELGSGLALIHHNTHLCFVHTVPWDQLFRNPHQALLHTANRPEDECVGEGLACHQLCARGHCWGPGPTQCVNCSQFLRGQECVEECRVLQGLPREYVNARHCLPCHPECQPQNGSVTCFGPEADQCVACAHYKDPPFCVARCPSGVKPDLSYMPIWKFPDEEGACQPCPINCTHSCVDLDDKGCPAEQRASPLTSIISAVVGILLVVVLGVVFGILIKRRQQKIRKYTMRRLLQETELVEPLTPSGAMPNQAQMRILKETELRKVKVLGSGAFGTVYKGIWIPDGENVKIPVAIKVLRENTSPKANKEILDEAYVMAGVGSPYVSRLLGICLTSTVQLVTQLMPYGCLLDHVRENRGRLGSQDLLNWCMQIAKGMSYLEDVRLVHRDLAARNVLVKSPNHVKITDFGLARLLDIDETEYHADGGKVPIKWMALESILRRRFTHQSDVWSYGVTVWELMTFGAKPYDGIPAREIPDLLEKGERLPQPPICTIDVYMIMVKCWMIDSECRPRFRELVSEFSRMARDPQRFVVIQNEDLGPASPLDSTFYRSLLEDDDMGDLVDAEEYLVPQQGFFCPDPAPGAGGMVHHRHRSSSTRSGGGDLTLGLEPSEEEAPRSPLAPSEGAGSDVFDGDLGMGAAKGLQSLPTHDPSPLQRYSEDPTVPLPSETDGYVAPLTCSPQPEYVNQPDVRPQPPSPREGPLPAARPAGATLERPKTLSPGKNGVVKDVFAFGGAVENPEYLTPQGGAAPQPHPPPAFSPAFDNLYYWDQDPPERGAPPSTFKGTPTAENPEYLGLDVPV

CN1CCc2c(sc3c2C(=O)NC(c2cccc(OC(=O)c4cccs4)c2)N3)C1 (stereo unspecified)
85.6%: viability [6, 17]
81.5%: viability [1]
94.6%: viability [6, 16]
inactive: Her2 level [2] 78.5% | viability [3] 81.5% | viability [4] 68% | viability [5] 85.6% | differential viability (reversal) ([6]; H69AR cells + 2 uM doxorubicin) -8.95% | inhibition [7] -5.07% | inhibition [8] 7.5% | growth inhibition [9] 8.64% | growth inhibition [10] 11.5% | viability increase [11] -4.85% | viability [12] 96.3% | viability [13] 93.8% | inhibition [14] 0.215% | RAM network inhibition [15] 4.47%

O=C(CSc1nc2c(c(=O)n1-c1ccc(F)cc1)SCC2)NCC1CCCO1 (stereo unspecified)
105%: viability [6, 17]
inactive: Her2 level [2] 101% | viability [3] 93.5% | viability [4] 92.6% | viability [5] 105% | differential viability (reversal) ([6]; H69AR cells + 2 uM doxorubicin) 12% | inhibition [7] -2.4% | inhibition [8] -1.61% | growth inhibition [9] -8.12% | growth inhibition [10] -16.6% | viability increase [11] -3.46% | viability [12] 98.2% | viability [13] 90.9% | inhibition [14] 1.46% | RAM network inhibition [15] 5.77%
93.5%: viability [1]
92.6%: viability [6, 16]

COc1ccc(C(=O)NCc2nc3ccccc3[nH]2)cc1OC
110%: viability [1]
inactive: Her2 level [2] 115% | viability [3] 110% | viability [4] 101% | viability [5] 107% | differential viability (reversal) ([6]; H69AR cells + 2 uM doxorubicin) 16.6% | inhibition [7] -3.6% | inhibition [8] -6.67% | growth inhibition [9] -9.82% | growth inhibition [10] -15% | viability increase [11] 0.84% | viability [12] 102% | viability [13] 98.2% | inhibition [14] 2.96% | RAM network inhibition [15] 6.63%
90.2%: viability [6, 16]
107%: viability [6, 17]

CC1(C(=O)NC2CCCCC2)CCC(=O)N1Cc1cccs1 (stereo unspecified)
90.5%: viability [6, 16]
inactive: Her2 level [2] 114% | viability [3] 83% | viability [4] 102% | viability [5] 85.3% | differential viability (reversal) ([6]; H69AR cells + 2 uM doxorubicin) -5.18% | inhibition [7] 2.31% | inhibition [8] 8.83% | growth inhibition [9] -4.46% | growth inhibition [10] -15.9% | viability increase [11] -0.4% | viability [12] 102% | viability [13] 93.7% | inhibition [14] 3.65% | RAM network inhibition [15] 1.09%
85.3%: viability [6, 17]
83%: viability [1]

COc1ccc(NC(=O)C2Cc3ccccc3C(=O)O2)cc1 (stereo unspecified)
85.9%: viability [6, 16]
inactive: Her2 level [2] 92.5% | viability [3] 90% | viability [4] 104% | viability [5] 91.8% | differential viability (reversal) ([6]; H69AR cells + 2 uM doxorubicin) 5.95% | inhibition [7] -2.53% | inhibition [8] -1.67% | growth inhibition [9] 1.22% | growth inhibition [10] 1.67% | viability increase [11] 0.31% | viability [12] 105% | viability [13] 104% | inhibition [14] 1.79% | RAM network inhibition [15] 3.16%
90%: viability [1]
91.8%: viability [6, 17]

CC1CCN(C(=O)CSCC(=O)Nc2nc(-c3cccs3)cs2)CC1
86%: viability [1]
91.1%: viability [6, 17]
86.6%: viability [6, 16]
inactive: Her2 level [2] 80.5% | viability [3] 86% | viability [4] 67% | viability [5] 91.1% | differential viability (reversal) ([6]; H69AR cells + 2 uM doxorubicin) 4.54% | inhibition [7] -1.33% | inhibition [8] -1.15% | growth inhibition [9] 1.36% | growth inhibition [10] -5.56% | viability increase [11] -4.14% | viability [12] 100% | viability [13] 92.1% | inhibition [14] 0.24% | RAM network inhibition [15] -0.16%

O=c1c(-c2ccccc2)coc2c(CN3CCOCC3)c(O)ccc12
inactive: Her2 level [2] 105% | viability [3] 110% | viability [4] 96.4% | viability [5] 99% | differential viability (reversal) ([6]; H69AR cells + 2 uM doxorubicin) -1.39% | inhibition [7] 0.95% | inhibition [8] -7.87% | growth inhibition [9] -9.23% | growth inhibition [10] 4.11% | viability increase [11] -4.13% | viability [12] 91.7% | viability [13] 99.7% | inhibition [14] 0.58% | RAM network inhibition [15] -0.61%
110%: viability [1]
99%: viability [6, 17]
100%: viability [6, 16]

Cc1nc2ccc(S(=O)(=O)NC(C(=O)N3CCCC3)C(C)C)cc2s1 (stereo unspecified)
79.5%: viability [6, 16]
inactive: Her2 level [2] 106% | viability [3] 88.5% | viability [4] 111% | viability [5] 97.3% | differential viability (reversal) ([6]; H69AR cells + 2 uM doxorubicin) 17.8% | inhibition [7] -1.92% | inhibition [8] -0.5% | growth inhibition [9] 3.5% | growth inhibition [10] 11.5% | viability increase [11] -2.03% | viability [12] 92.2% | viability [13] 91.2% | inhibition [14] 2.62% | RAM network inhibition [15] 0.27%
88.5%: viability [1]
97.3%: viability [6, 17]

COc1ccc2[nH]c(C)c(CCN3C(=O)OC(C)(C)C3(C)O)c2c1 (stereo unspecified)
91.9%: viability [6, 16]
81.5%: viability [6, 17]
inactive: Her2 level [2] 108% | viability [3] 100% | viability [4] 102% | viability [5] 81.5% | differential viability (reversal) ([6]; H69AR cells + 2 uM doxorubicin) -10.4% | inhibition [7] -5.73% | inhibition [8] -6.67% | growth inhibition [9] 4.92% | growth inhibition [10] -5.26% | viability increase [11] -1.56% | viability [12] 107% | viability [13] 96.4% | inhibition [14] 1.92% | RAM network inhibition [15] 2.87%
100%: viability [1]

Cc1c(C(=O)NC2CC2)oc2ccc(S(=O)(=O)N3CCCCCC3)cc12
83%: viability [6, 17]
97.1%: viability [6, 16]
inactive: Her2 level [2] 106% | viability [3] 81.5% | viability [4] 96.8% | viability [5] 83% | differential viability (reversal) ([6]; H69AR cells + 2 uM doxorubicin) -14.2% | inhibition [7] -0.81% | inhibition [8] 3.44% | growth inhibition [9] -7.49% | growth inhibition [10] 6.7% | viability increase [11] 3.84% | viability [12] 92.9% | viability [13] 90.8% | inhibition [14] 0.26% | RAM network inhibition [15] 4.34%
81.5%: viability [1]

CC1(C)CC(=O)C2=C(C1)NC(=O)CC2c1ccc(N(CCC#N)CCC#N)cc1 (stereo unspecified)
101%: viability [1]
inactive: Her2 level [2] 120% | viability [3] 101% | viability [4] 101% | viability [5] 110% | differential viability (reversal) ([6]; H69AR cells + 2 uM doxorubicin) 23.6% | inhibition [7] -5.68% | inhibition [8] -1.8% | growth inhibition [9] -9.4% | growth inhibition [10] -8.29% | viability increase [11] 0.18% | viability [12] 91.5% | viability [13] 100% | inhibition [14] 1.41% | RAM network inhibition [15] 1.8%
86.6%: viability [6, 16]
110%: viability [6, 17]

CN(C)CCNc1oc(-c2ccccc2F)nc1C#N
93%: viability [1]
105%: viability [6, 17]
inactive: Her2 level [2] 94% | viability [3] 93% | viability [4] 87.4% | viability [5] 105% | differential viability (reversal) ([6]; H69AR cells + 2 uM doxorubicin) 14.7% | inhibition [7] -4.27% | inhibition [8] 3.77% | growth inhibition [9] -13.7% | growth inhibition [10] -6.7% | viability increase [11] 1.17% | viability [12] 107% | viability [13] 107% | inhibition [14] 1.36% | RAM network inhibition [15] 1.9%
90.3%: viability [6, 16]

O=C(C1CCC(CNc2c(N3CCCCC3)c(=O)c2=O)CC1)N1CCc2ccccc2C1 (stereo unspecified)
inactive: Her2 level [2] 93.5% | viability [3] 95% | viability [4] 107% | viability [5] 91.8% | differential viability (reversal) ([6]; H69AR cells + 2 uM doxorubicin) 9.49% | inhibition [7] -0.53% | inhibition [8] 0% | growth inhibition [9] -4.97% | growth inhibition [10] -4.18% | viability increase [11] -3.33% | viability [12] 87.5% | viability [13] 83.2% | inhibition [14] -0.07% | RAM network inhibition [15] 2.9%
82.3%: viability [6, 16]
91.8%: viability [6, 17]
95%: viability [1]
